An excerpt weighted towards active compounds, which were near 2.9% of everything screened.
ERa coact inh: ER-alpha (human) coactivator binding inhibition | AID 629 | TR-FRET ER-alpha LBD / SRC-1 peptide, estradiol-bound | inhibition, % at 25.6 µM | 1.7% of 86,000 active | P03372; in the data active = inhibition above about 50%
Target sequence (P03372 whole entry, looked up, the tested form may be a part): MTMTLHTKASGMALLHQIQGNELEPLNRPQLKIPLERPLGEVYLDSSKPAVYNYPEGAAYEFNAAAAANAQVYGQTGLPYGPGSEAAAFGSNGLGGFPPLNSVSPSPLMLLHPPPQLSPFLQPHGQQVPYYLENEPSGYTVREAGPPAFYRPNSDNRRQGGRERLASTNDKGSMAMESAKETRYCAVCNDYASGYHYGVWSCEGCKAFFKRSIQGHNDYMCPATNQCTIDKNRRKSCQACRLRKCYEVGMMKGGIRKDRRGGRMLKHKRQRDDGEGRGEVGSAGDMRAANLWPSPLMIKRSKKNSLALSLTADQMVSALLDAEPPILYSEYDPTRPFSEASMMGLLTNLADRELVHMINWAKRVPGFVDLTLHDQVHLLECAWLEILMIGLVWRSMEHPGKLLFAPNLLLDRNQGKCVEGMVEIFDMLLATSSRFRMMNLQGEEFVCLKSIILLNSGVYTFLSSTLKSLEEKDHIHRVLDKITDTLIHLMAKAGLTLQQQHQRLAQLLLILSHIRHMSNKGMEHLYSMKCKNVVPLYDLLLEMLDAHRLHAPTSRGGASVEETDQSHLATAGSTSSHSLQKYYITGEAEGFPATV
Smad3 inh: blocks human Smad3 binding to FoxH1 peptide. TR-FRET Smad3/Dy647-FoxH1 peptide binding, europium anti-His. inhibition, % at 25 µM. 0.29% of 88,000 active. AID 630;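 active = compounds that reduce the energy-transfer binding signal between the protein and its labelled peptide by more than half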
MRP reversal: reverses drug resistance mediated by MRP; 0.04% of 85,000 active; H69AR cells + 2 uM doxorubicin, CellTiter-Glo, 72 h; differential viability (reversal), % at 10 µM;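 active = viability drop by adding the cancer drug above about 55%, with treated viability meeting a 40% cutoff, limit read from the data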;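 note: larger differential means the compound sensitizes cells more to doxorubicin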
MRP-1 activ: activators of MRP-1; H69AR cells + doxorubicin, viability rescue, CellTiter-Glo; viability increase, % at 10 µM; 0.61% of 140,000 active; AID 799;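 active = viability gain under doxorubicin at or above a set limit, the compound median plus 3 SD, cut at about 4.7% in these data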;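 note: MRP-1 overexpressing cells given doxorubicin 25 µM after compound pretreatment; 18-22 h compound pretreatment then 72 h with doxorubicin before readout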
ERb coact inh: ER-beta (human) coactivator binding inhibition; 1.3% of 86,000 active; TR-FRET ER-beta LBD / SRC1-Cy5 peptide binding; receptor agonist-loaded with 1 µM estradiol; AID 633; inhibition, % at 25.6 µM;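 active = compounds whose percent inhibition of the receptor-coactivator binding signal exceeds about 50% in the single-dose screen, limit read from the data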
ERa coact pot: enhances coactivator binding to human estrogen receptor alpha. coactivator binding (% of control), % at 25.6 µM. TR-FRET ERalpha-LBD/SRC-Cy5 coactivator binding, 2 h; 100 = basal binding, no effect. 1.3% of 86,000 active; in the data active = activity above about 200%;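 note: binding measured in presence of low estradiol as agonist stimulus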
Hits are given with their value; n = inactive; x = not tested or not shown; [ ] = another dose, or the depositor's remark.

SMILES	ERa coact inh	Smad3 inh	MRP reversal	MRP-1 activ	ERb coact inh	ERa coact pot
CC(=O)c1ccc(NC(=O)c2ccc3nc(-c4ccco4)c(-c4ccco4)nc3c2)cc1	92[fluorescence artefact?]	n	n	n	95[fluorescence artefact?]	n
N=C(N)S[C@@H]1c2ccccc2-c2cc([N+](=O)[O-])ccc21	x	69	x	x	x	x
O=C(Nc1ccccc1OC(F)F)C1CCCN1C(=O)c1cccs1 (centres undefined)	x	x	x	n	x	x
C[C@@H]1CCCN(CP(=O)(c2ccccc2)c2ccccc2)C1	x	n	x	x	x	x
O=C(Nc1ccc2oc(-c3ccncc3)nc2c1)c1c(F)c(F)c(F)c(F)c1F	n	n	n	n	n	266
N#Cc1c(-c2ccccc2)nc(SCC(=O)N(c2ccccc2)c2ccccc2)[nH]c1=O	x	x	x	7.5	x	x
O=C(CSCc1ccccc1)Nc1ccc(F)c(F)c1	x	x	x	4.7	x	x
CC1(C(=O)N/N=C/c2ccc([N+](=O)[O-])o2)CC1(Br)Br (centres undefined)	x	x	x	n	x	x
CCOc1ccc(-c2nc(C#N)c(N3CCCCCC3)o2)cc1	n	n	n	5.7	n	n
O=C(NC1CCCCC1)c1noc2c1CCCCC2	50[fluorescence artefact?]	n	n	n	61[fluorescence artefact?]	n
N#Cc1nc(-c2ccc(OCc3ccc(Cl)cc3)cc2)oc1NCc1cccnc1	51	n	n	n	n	n
CC(C)(C)C1CCc2onc(C(=O)NC3CCCC3)c2C1 (centres undefined)	n	n	n	n	n	n
COc1ccccc1CNC(=O)C(=O)NCC1OCCN1C(=O)c1cccs1 (centres undefined)	x	x	x	n	x	x
Cc1nnc(NC(=O)c2cccc(F)c2)s1	x	x	x	n	x	x
Cc1cc(-c2nc3cccnc3s2)ccc1NS(=O)(=O)c1ccc2c(c1)OCCO2	n	n	n	n	n	204[fluorescence artefact?]
CC(=NC1CCCCC1)c1ccccc1O	x	n	x	x	x	x
Cc1cc(NC(=O)CSc2ccc(-c3nc4cc(C)c(C)cc4[nH]3)cn2)no1	n	n	n	n	n	243[fluorescence artefact?]
CCOc1ccccc1C(=O)N1CCN=C1SC	n	n	n	n	87	n
CCOC(=O)CSc1nc2cc(OC)ccc2cc1C#N	n	n	n	n	n	347[fluorescence artefact?]
CSc1nnnn1-c1ccc(C)c(Cl)c1	x	x	x	n	x	x
O=C(NCCCN1CCCCCC1)c1ccc(CS(=O)(=O)Cc2ccccc2F)o1	n	69	n	n	n	636[fluorescence artefact?]
C=CCSc1nc(-c2ccccc2)c(C#N)c(=O)[nH]1	n	n	n	n	n	n
Cc1cc2nc(-c3ccc(SCC(=O)Nc4ccc(S(=O)(=O)NC5CC5)cc4)nc3)[nH]c2cc1C	x	x	x	n	x	x
O=C(SCc1cccc2ccccc12)c1ccc(Cl)cc1	x	n	x	x	x	x
CN(C)S(=O)(=O)c1ccc(C(=O)NCc2nnc(SCC(=O)Nc3ccc(F)cc3)n2-c2ccc(F)cc2)cc1	x	x	x	n	x	x
SMILES	ERa coact inh	Smad3 inh	MRP reversal	MRP-1 activ	ERb coact inh	ERa coact pot
O=C(CSC1=NCCN1)Nc1ccccc1	x	n	x	x	x	x
O=c1[nH]c(C2CCCN(S(=O)(=O)c3ccccc3)C2)nc2c1nnn2Cc1ccccc1 (centres undefined)	n	n	n	5.3	n	n
CCn1cc(C(=O)Nc2ccc(-n3cnnn3)c(OC)c2)c(=O)c2ccc(C)nc21	n	n	n	n	n	337[fluorescence artefact?]
Oc1ccc(Nc2nc(-c3ccc4ccccc4c3)cs2)cc1	n	n	n	n	n	n
CCCNc1nc(N2CCOCC2)nc(N2CCOCC2)n1	n	n	n	n	55	n
CCOc1cccc2cc(C(=O)NCc3cccnc3)c(=O)oc12	n	n	n	n	n	n
CCOC(=O)c1cnn(-c2sc(C(=O)OCC)c(C)c2C(=O)OCC)c1N	63[fluorescence artefact?]	n	n	x	64[fluorescence artefact?]	n
Nc1cc(C(=O)O)[nH]c(=O)n1	x	n	x	x	x	x
C=CCc1cccc2cc(C(=O)NCc3cccnc3)c(=O)oc12	81[fluorescence artefact?]	n	n	n	n	n
CCCCNc1c(CN)cnc2cc(Cl)ccc12	x	n	x	x	x	x
CCc1c(C)nc(SC(C(=O)O)c2ccccc2)c(C#N)c1C (centres undefined)	x	x	x	n	x	x
Cn1c(=O)c2nc(-c3ccc(Cl)cc3Cl)oc2c2ccccc21	59[fluorescence artefact?]	n	n	n	n	n
CCn1cc(C(=O)Nc2ccccc2C(=O)OC)c(=O)c2ccc(C)nc21	n	n	n	x	n	n
Cc1cccc(NC(=O)CSc2nc(-c3ccccc3)c(C#N)c(=O)[nH]2)c1C	x	x	x	9.1	x	x
Cc1ccc(NC(=O)N(Cc2cccs2)Cc2cc3cc4c(cc3[nH]c2=O)OCO4)cc1	x	x	x	n	x	x
CN(C)CCN(C(=O)c1ccccc1Cl)c1nc2c(Cl)cccc2s1	x	x	x	n	x	x
COc1ccc(NS(=O)(=O)c2ccc(NC(=S)NC(=O)c3ccc(Br)cc3)cc2)nn1	x	x	x	n	x	x
Oc1c(Cl)cc(Cl)c2c1NCCC2	89[fluorescence artefact?]	n	n	n	70[fluorescence artefact?]	n
Cc1c(C(=O)N2CCN(c3ccccc3)CC2)sc2ncnc(N3CCC(C)CC3)c12	x	x	x	n	x	x
CC(C)c1ccccc1-n1c(SCc2cc(=O)oc3ccc4ccccc4c23)nnc1-c1cccnc1	x	x	x	n	x	x
Cc1cc(Cl)c(S(=O)(=O)Nc2ccc3c(c2)OCO3)cc1OCC(N)=O	50	n	n	n	51	n
Cn1c(=O)c2c(nc(C(=N)SCC(=O)O)n2C)n(C)c1=O	x	n	x	x	x	x
CCc1nc(SCC(=O)Nc2cc(C)on2)c2c(C)c(C)sc2n1	n	n	n	n	n	234[fluorescence artefact?]
O=C(CC(NC(=O)C(F)(F)F)c1ccccc1)Nc1nnc(CCc2ccccc2)s1 (centres undefined)	x	x	x	9.3	x	x
COC(=O)c1cc2ccsc2n1CC(=O)N(C)c1ccccc1	n	n	n	n	n	n
SMILES	ERa coact inh	Smad3 inh	MRP reversal	MRP-1 activ	ERb coact inh	ERa coact pot
COc1ccc2nc(SCC(C)=O)c(C#N)cc2c1	x	x	x	n	x	x
CCOC(=O)c1cnn(-c2ccccn2)c1N	n	n	n	7.5	n	n
COC(=O)CSc1nc2cc3c(cc2cc1C#N)OCO3	n	n	n	n	n	284[fluorescence artefact?]
O=C(O)CCC(=O)c1ccc[nH]1	x	n	x	x	x	x
COc1ccc(-c2nc3cc(NC(=O)c4ccc5c(c4)OCO5)ccc3o2)cc1	n	n	n	n	n	412[fluorescence artefact?]
CCC(Sc1nccn1C)C(=O)Nc1nnc(C)s1 (centres undefined)	n	n	n	7.3	n	n
O=S(=O)(Nc1ccc2c(c1)OCCO2)c1cccc2nsnc12	n	n	n	n	n	n
Cc1ccc(C(=O)O)cc1-c1ccc(/C=C2/NC(=O)N(c3ccccc3)C2=O)o1	80[fluorescence artefact?]	n	n	n	81[fluorescence artefact?]	n
CN(C)c1ccc(/C=c2\sc3nc(-c4ccccc4)nn3c2=O)cc1	69[fluorescence artefact?]	n	n	n	n	n
c1csc(-c2csc(-c3cccs3)n2)c1	n	n	n	n	n	n
